Results published in PubChem BioAssay (NCATS).
“And” between values parts separate entries of the source, which are not always exact repeats. Equal entries are not always repeated. Inconclusive results are not listed. This is one part of the list. The source made the active and inactive calls. Unless noted, the call rests on the fitted dose curve; in most records, active means well fitted curve in the direction sought with a large enough effect; inconclusive means small, poorly fitted or top-dose-only effect, or another doubt; inactive means no such curve, though single readings can be large; an effect the other way counts as inactive or inconclusive.

Key:
[1] = biological target: Lysosomal acid glucosylceramidase (Homo sapiens) (UniProt P04062); assay: Glucocerebrosidase-p2 (AID 348; in the data active means potency below about 10 µM; further: potency means the concentration at half of the fitted maximal effect); details: purified GBA, blue fluorogenic substrate, 40 min
Lysosomal acid glucosylceramidase (Homo sapiens), sequence (P04062 whole entry, looked up): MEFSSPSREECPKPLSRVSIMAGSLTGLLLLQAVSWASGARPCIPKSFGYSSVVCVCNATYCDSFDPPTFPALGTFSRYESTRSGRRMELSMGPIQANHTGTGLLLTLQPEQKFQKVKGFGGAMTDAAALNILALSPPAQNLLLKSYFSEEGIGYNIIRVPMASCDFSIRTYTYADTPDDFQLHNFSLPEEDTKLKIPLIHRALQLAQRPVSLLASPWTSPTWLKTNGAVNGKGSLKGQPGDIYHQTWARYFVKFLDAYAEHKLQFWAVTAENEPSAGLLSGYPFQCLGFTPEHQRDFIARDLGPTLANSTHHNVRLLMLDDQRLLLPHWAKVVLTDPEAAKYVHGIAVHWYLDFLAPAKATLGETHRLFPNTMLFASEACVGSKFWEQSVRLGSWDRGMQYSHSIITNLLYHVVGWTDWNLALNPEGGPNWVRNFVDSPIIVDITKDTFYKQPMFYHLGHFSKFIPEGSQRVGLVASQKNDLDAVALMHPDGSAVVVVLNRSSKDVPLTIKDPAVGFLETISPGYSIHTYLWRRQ
Procedure, shortened: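 Normal human glucocerebrosidase (0.2 nM) with blue fluorogenic substrate (80 uM final) in citrate/phosphate pH 5.9 with 10mM sodium taurocholate, 0.01% tween-20; 40 min RT, NaOH/glycine stop; fluorescence Ex 365/Em 440; AC50 from a titration from 0.6 nM upwards.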

[2] = AP1 Signaling Pathway (AID 357; active means well fitted curve in either direction with a large enough effect, not every such curve was filed as active;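 further: ME-180 reporter cells stimulated with EGF at its EC50 level; on the % scale 0 is the no-effect control and ±100 the full control effect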); details: ME-180 AP-1-bla reporter, EGF-induced, beta-lactamase ratio, 5 h; at 7.69 µM (top of the series) unless noted
Procedure, shortened: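 Cells are seeded overnight, exposed to compound titrations and an EC50 level of EGF for 5 hours at 37 °C, then loaded with CCF4 dye for 2.5 hours. Beta-lactamase activity under the AP-1 element is read as a blue/green ratio.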

[3] = biological target: Cytochrome P450 1A2 (Homo sapiens) (UniProt P05177); assay: p450-cyp1a2 (AID 410; calls by dose curve; further: potency means the concentration at half of the fitted maximal effect)
Cytochrome P450 1A2 (Homo sapiens), sequence (P05177 whole entry, looked up): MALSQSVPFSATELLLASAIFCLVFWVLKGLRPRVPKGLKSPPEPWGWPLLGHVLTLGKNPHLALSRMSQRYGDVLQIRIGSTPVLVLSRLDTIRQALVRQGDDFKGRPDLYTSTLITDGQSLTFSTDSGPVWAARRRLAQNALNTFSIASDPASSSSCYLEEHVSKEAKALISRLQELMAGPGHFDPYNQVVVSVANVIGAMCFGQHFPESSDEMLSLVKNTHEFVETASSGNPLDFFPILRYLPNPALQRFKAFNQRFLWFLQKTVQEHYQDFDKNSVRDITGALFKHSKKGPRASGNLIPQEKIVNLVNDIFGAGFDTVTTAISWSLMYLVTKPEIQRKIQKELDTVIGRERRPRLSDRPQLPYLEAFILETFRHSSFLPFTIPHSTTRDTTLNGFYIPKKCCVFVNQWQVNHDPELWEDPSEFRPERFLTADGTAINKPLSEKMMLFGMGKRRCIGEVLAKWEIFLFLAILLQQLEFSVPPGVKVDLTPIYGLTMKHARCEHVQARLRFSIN
Procedure, shortened: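 O-Demethylation of luciferin 6' methyl ether by human CYP1A2 is monitored as luciferase luminescence. Substrate sits at Km (100uM); enzyme is 20nM. Values are scaled to 57 uM furafylline as maximal inhibition.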

[4] = NFAT Signaling Pathway (AID 444; active means well fitted curve in either direction with a large enough effect, not every such curve was filed as active;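 further: carbachol stimulus at about its EC50 of 1 µM final; on the % scale 0 is the no-effect control and ±100 the full control effect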); details: Jurkat NFAT-bla M1, carbachol, beta-lactamase ratio, 5 h; at 7.69 µM (top of the series) unless noted
Procedure, shortened: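 Read-out: CCF4 FRET ratio (460 nm/530 nm) after 1 h RT dye loading, used for %activity and AC50 from titration series. Cells: Jurkat NFAT-β-lactamase/M1 line, treated with compound plus 1 uM carbachol for 5 h, 37 °C.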

[5] = Stat Signaling Pathway (AID 446; active means well fitted curve in either direction with a large enough effect, not every such curve was filed as active;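 further: ME-180 cervical cancer cells given 40 pM IL-6 alongside compound; SIE-controlled beta-lactamase reporter measured as 460/530 nm FRET emission ratio; on the % scale 0 is the no-effect control and ±100 the full control effect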); details: ME-180 (cervical carcinoma) SIE beta-lactamase reporter, IL-6 stimulated, 5 h; at 7.69 µM (top of the series) unless noted
Procedure, shortened: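 Emission at 460 and 530 nm (excitation 405 nm) reports SIE-controlled beta-lactamase in ME-180 cells. Cells received compound with 40 pM IL-6 for 5 hrs at 37 C; data scaled between 300 pM IL-6 and 125 nM JAK-inhibitor controls.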

[6] = biological target: Glucocorticoid receptor (Homo sapiens) (UniProt P04150); assay: GR-GFP Redistribution (AID 450;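 active means compounds whose dose series gives a full or clear partial fitted curve of increased nuclear translocation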; further: potency means the concentration at half of the fitted maximal effect); details: U2OS GR-GFP nuclear translocation, laser cytometry, 2 h
Glucocorticoid receptor (Homo sapiens), sequence (P04150 whole entry, looked up, the tested form may be a part): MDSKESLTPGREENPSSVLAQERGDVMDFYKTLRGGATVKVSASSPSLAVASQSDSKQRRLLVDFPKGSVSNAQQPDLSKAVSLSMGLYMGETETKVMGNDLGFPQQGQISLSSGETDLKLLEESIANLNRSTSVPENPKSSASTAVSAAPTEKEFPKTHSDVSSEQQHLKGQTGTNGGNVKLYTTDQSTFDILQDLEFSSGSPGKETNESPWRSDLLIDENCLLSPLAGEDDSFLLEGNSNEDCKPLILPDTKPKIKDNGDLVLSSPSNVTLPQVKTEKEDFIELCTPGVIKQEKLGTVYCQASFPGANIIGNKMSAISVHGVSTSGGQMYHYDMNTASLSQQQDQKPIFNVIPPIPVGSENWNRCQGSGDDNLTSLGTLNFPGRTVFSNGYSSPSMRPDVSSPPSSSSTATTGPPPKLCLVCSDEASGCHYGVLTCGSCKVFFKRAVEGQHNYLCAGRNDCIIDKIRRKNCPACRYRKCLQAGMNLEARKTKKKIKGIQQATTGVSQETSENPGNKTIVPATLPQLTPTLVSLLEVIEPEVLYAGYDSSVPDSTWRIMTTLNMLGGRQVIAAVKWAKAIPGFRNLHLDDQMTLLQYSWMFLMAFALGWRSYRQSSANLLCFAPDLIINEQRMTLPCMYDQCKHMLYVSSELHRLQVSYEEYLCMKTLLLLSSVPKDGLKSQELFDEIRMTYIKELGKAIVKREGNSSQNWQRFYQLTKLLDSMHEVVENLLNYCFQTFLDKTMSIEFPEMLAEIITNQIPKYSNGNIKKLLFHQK

[7] = biological target: Glucocorticoid receptor (Homo sapiens) (UniProt P04150); assay: GR-EFC Redistribution (AID 451; calls by dose curve; further: potency means the concentration at half of the fitted maximal effect); details: CHO-K1 GR-EFC translocation, beta-gal luminescence, 2 h
Procedure, shortened: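 Translocation of GR-ED fusion to nuclear EA restores b-gal, read by luminescence after 1 h room-temperature detection. Engineered CHO-K1 biosensor cells, 1,000/well, exposed 2 h at 37 C to titrations up to 46 uM final.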

[8] = biological target: Mitogen-activated protein kinase 10 (Mus musculus) (UniProt Q61831); assay: JNK3 AlphaScreen Assay (AID 530; active means well fitted curve in either direction with a large enough effect, not every such curve was filed as active;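 further: kinase came from lysate of stimulated human HepG2 cells; signal reports phosphorylation of biotinylated GST-cJun 1-79 at Ser73 with 10 µM ATP; on the % scale 0 is the no-effect control and ±100 the full control effect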)
Procedure, shortened: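 qHTS titrations with 15 min compound pre-incubation before adding ATP (10 uM final). Read-out: AlphaScreen of Ser73-phosphorylated biotin-GST-cJun using HepG2 lysate JNK3 activated by IL-1β and TNFα.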

[9] = biological target: 3',5'-cyclic-AMP phosphodiesterase 4B (Homo sapiens) (UniProt Q07343); assay: qHTS Assay for Inhibitors of PDE-IV (AID 607; active means well fitted activation curve with a large enough effect in the main read-out, with a control signal flat, not every such curve was filed as active; further: % of control where 0% means no effect)
3',5'-cyclic-AMP phosphodiesterase 4B (Homo sapiens), sequence (Q07343 whole entry, looked up): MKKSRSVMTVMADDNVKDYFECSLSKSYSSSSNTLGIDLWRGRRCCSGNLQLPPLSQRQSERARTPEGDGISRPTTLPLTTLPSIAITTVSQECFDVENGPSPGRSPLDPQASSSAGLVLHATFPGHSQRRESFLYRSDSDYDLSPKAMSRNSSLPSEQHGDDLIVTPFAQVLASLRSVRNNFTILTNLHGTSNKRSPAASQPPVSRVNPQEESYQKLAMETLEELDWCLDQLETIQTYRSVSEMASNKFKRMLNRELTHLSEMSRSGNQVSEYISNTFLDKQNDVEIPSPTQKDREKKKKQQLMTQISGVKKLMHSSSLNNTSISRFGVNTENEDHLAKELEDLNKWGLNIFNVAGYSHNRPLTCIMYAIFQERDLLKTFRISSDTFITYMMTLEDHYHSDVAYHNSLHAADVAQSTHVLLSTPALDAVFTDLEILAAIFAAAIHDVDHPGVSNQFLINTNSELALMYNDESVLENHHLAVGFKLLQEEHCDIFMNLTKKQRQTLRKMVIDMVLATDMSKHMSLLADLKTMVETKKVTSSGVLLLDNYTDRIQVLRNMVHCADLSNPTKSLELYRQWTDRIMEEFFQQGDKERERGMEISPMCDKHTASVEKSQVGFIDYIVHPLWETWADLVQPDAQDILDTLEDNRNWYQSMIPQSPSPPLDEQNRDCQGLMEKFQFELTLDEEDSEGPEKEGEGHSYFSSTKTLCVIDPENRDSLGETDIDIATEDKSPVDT
Procedure, shortened: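 The readout is membrane depolarisation from a cAMP-sensing CNG channel, detected with a potential dye at ex 535/em 590. Cells were HEK293-derived (endogenous PDE-IV) at 1000 cells/well, titrated up to 22.9 uM final.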

[10] = biological target: Cytochrome P450 3A4 (Homo sapiens) (UniProt P08684); assay: qHTS Assay for Activators of Cytochrome P450 3A4 (AID 885); further: nearly all actives have a fitted effect of over 65% in size
Cytochrome P450 3A4 (Homo sapiens), sequence (P08684 whole entry, looked up): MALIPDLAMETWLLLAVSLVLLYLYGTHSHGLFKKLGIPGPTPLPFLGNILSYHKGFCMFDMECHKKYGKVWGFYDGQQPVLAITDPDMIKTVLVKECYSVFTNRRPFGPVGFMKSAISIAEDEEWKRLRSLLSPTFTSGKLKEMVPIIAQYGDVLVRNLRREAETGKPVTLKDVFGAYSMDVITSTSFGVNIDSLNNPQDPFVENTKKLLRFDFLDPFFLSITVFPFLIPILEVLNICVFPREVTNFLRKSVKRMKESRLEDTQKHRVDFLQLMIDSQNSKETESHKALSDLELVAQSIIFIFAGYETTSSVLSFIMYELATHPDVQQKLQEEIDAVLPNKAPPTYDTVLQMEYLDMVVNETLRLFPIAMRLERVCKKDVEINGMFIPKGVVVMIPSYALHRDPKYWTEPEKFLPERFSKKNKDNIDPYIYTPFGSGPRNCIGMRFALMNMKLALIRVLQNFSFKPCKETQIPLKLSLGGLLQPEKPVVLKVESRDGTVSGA
Procedure, shortened: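 Activators are scored by enhanced luminescence from CYP3A4 conversion of luciferin-PPXE (25uM, equal to KM) to luciferin, after 60 min at RT with an NADPH-regenerating system.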

[11] = biological target: Dual specificity protein kinase CLK4 (Homo sapiens) (UniProt Q9HAZ1); assay: qHTS Assay for Inhibitors of CDC-like Kinase 4 (Kinase-Glo Assay) (AID 1770); further: nearly all actives have a fitted effect of over 65% in size; further: potency means the concentration at half of the fitted maximal effect
Dual specificity protein kinase CLK4 (Homo sapiens), sequence (Q9HAZ1 whole entry, looked up): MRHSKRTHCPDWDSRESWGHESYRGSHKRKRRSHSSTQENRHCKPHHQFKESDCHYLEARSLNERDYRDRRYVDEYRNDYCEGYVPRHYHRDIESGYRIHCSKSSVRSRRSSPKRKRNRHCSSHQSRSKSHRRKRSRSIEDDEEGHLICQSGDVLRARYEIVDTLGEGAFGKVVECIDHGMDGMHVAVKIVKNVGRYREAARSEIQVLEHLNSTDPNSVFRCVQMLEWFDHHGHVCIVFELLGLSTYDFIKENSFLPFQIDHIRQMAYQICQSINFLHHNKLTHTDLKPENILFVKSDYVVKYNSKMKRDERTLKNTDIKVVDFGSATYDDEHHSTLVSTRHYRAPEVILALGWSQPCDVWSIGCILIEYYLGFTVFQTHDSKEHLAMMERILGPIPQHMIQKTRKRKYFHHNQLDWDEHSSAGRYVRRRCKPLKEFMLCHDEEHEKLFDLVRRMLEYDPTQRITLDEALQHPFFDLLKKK
Procedure, shortened: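 Substrate mix (RS peptide 100 uM, ATP 1 uM) dispensed, compound pinned in, then Clk4 added to 25 nM final. Incubated 4.5 h at RT; Kinase-Glo reagent added, luminescence read after 5 min.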

[12] = biological target: Dual specificity protein kinase CLK4 (Homo sapiens) (UniProt Q9HAZ1); assay: qHTS Assay for Inhibitors of CDC-like Kinase 4 (ADP-Glo Assay) (AID 1771); further: nearly all actives have a fitted effect of over 70% in size; further: potency means the concentration at half of the fitted maximal effect
Procedure, shortened: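 Compounds are pin-transferred onto substrate mix (100 uM RS peptide, 1 uM ATP), then 25 nM Clk4 is added. After 1 hr at room temperature, ADP-Glo reagent runs 45 min, detection reagent 30 min, then luminescence is read.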

[13] = biological target: Ubiquitin carboxyl-terminal hydrolase 1 (Homo sapiens) (UniProt O94782); assay: Inhibitors of USP1/UAF1: Pilot qHTS (AID 504865);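 further: rhodamine fluorescence freed from ubiquitin-rhodamine substrate followed over time; top concentration of the series differs between compounds; on the % scale 0 is the no-effect control and ±100 the full control effect; nearly all actives have a fitted effect of over 35% in size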
Ubiquitin carboxyl-terminal hydrolase 1 (Homo sapiens), sequence (O94782 whole entry, looked up): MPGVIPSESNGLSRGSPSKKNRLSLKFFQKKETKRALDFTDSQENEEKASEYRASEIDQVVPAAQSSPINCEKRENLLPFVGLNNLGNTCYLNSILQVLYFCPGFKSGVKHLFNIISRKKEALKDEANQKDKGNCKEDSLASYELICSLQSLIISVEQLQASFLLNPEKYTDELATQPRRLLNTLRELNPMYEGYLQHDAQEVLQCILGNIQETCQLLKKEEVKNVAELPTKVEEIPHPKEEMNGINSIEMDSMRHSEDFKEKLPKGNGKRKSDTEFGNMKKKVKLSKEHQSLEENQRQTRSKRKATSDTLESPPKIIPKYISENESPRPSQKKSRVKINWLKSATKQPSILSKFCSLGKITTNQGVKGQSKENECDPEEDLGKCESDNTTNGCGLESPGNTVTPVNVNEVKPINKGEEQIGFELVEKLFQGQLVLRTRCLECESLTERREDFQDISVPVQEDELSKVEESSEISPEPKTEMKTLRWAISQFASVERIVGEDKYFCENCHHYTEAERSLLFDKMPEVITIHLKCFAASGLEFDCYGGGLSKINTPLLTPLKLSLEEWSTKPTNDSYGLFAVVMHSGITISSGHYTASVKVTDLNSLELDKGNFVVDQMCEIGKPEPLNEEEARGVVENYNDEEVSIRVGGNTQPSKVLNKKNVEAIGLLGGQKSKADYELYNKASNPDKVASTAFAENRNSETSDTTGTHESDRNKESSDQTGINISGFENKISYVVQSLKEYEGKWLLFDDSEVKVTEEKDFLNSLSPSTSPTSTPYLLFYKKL
Procedure, shortened: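 In 50mM HEPES pH 7.8 containing 0.5mM EDTA, 1mM TCEP, 0.1 mg/ml BSA and 0.01% Tween-20, 1nM USP1/UAF1 is exposed to compound for 15 min, then Ub-Rho (150nM final) is added and fluorescence is read over time.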

[14] = biological target: Dual specificity protein kinase CLK4 (Homo sapiens) (UniProt Q9HAZ1); assay: qHTS Assay for Inhibitors of CDC-like Kinase 4 (ADP-FP Assay) (AID 1795);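 further: recombinant human CLK4 phosphorylating RS repeat peptide at 1 µM ATP; on the % scale 0 is the no-effect control and ±100 the full control effect; nearly all actives have a fitted effect of over 60% in size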
Procedure, shortened: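 Clk4 6.25 nM; RS peptide 100 uM; ATP 1 uM; 25 mM Tris pH 7.5, 10 mM MgCl2; 1 h reaction. ADP detected via antibody/orange tracer FP displacement; TG003 positive control.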

[15] = biological target: Rap guanine nucleotide exchange factor 3 (Homo sapiens) (UniProt O95398); assay: Confirmatory qHTS for antagonist of cAMP-regulated guanine nucleotide exchange factor 3 (EPAC1) (AID 1645880);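 further: plate controls were DMSO only for no effect and full effect of the ATA control for full effect; nearly all actives have a fitted effect of over 55% in size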
Procedure, shortened: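 Released BODIPY-GDP fluoresces less than Rap1-bound BODIPY-GDP; the signal is followed at 480/540 nm at 5-min intervals over 30 min, after 5 min at room temperature. Reactions contain 100 nM EPAC1, 250 nM RAP1B-BODIPY-GDP and 50 uM GDP; results are normalized to ATA and DMSO.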

[16] = biological target: Rap guanine nucleotide exchange factor 4 (Homo sapiens) (UniProt Q8WZA2); assay: Confirmatory qHTS for antagonist of cAMP-regulated guanine nucleotide exchange factor 4 (EPAC2) (AID 1645885); further: on the % scale 0 is the no-effect control and ±100 the full control effect; nearly all actives have a fitted effect of over 25% in size
[17] = biological target: Vitamin D3 receptor (Homo sapiens) (UniProt P11473); assay: qHTS for Inhibitors of the vitamin D receptor (VDR): Hit Validation in Primary Screen (AID 602199); details: VDR-coactivator inhibition assay, qHTS confirmation; further: potency means the concentration at half of the fitted maximal effect
Vitamin D3 receptor (Homo sapiens), sequence (P11473 whole entry, looked up, the tested form may be a part): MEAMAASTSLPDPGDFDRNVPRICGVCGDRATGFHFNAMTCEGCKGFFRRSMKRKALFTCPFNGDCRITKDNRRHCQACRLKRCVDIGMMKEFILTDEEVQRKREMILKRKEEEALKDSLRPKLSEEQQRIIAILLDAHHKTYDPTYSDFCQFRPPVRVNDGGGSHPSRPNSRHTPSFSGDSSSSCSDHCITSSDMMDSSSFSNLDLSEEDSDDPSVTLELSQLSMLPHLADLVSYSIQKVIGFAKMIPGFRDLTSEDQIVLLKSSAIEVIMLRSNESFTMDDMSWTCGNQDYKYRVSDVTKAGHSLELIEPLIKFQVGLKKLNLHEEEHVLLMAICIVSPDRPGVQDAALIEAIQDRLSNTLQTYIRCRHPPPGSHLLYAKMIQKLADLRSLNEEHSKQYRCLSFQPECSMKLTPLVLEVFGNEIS
Procedure, shortened: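 With 800 nM VDR and 5 uM LG19078 agonist present, compounds were incubated 2 h at ambient temperature with Alexa 647-labelled SRC2-3. Displacement was read as polarization at 620/688 nm.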

[18] = biological target: Vitamin D3 receptor (Homo sapiens) (UniProt P11473); assay: qHTS for Inhibitors of the vitamin D receptor (VDR): Hit Validation using a Fluorescein Assay (AID 602200); details: VDR-coactivator binding, fluorescein fluorescence polarization; further: potency means the concentration at half of the fitted maximal effect
Procedure, shortened: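 Compounds added to VDR ligand-binding domain (1.5 uM) with agonist LG19078 (5 uM) and 5 nM SRC2-3 fluorescein peptide, final concentrations. After 2 h at ambient temperature, polarization of fluorescein emission (Ex 495 nm/Em 520 nm) measured.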

[19] = biological target: Vitamin D3 receptor (Homo sapiens) (UniProt P11473); assay: qHTS for Inhibitors of the vitamin D receptor (VDR): Hit Validation using a Beta-Lactamase Assay (AID 602202); further: potency means the concentration at half of the fitted maximal effect
Procedure, shortened: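 Beta-lactamase reporter read-out (447 nm emission of cleaved FRET substrate, 2 h) after 18 h compound exposure of HEK293 cells carrying a VDR-GAL4 fusion and UAS reporter, stimulated with LG190178.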

[20] = Confirmation and Secondary Assay for Modulators of Hemoglobin Beta Chain Splicing at IVS2 654 locus (AID 910);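 further: HeLa cells stably carrying EGFP split by mutant beta-globin IVS2-654 intron; per-well total GFP intensity by laser scanning cytometry after 2-day treatment; % of control where 0% means no effect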
Procedure, shortened: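 Readout: per-well total peak green fluorescence (488 nm ex, 500–520 nm em) from objects 5–250 µm, reflecting correct splicing of an EGFP-654 reporter. Compounds were applied for 2 days at 37 °C to overnight-plated HeLa EGFP-654 cells; controls were DMSO and 500 nM IVS2-654 PNA.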

[21] = Confirmation and Secondary Assay for Modulators of Hemoglobin Beta Chain Splicing at IVS2 705 locus (AID 930);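 further: HeLa cells stably expressing the EGFP-705 splicing reporter; GFP fluorescence per well restored by corrected splicing of the IVS2-705 intron in EGFP; % of control where 0% means no effect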
Procedure, shortened: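 Stable HeLa line with EGFP disrupted by mutant beta-globin intron 2 (705). Overnight attachment, then 2 days of compound at 37C, 5% CO2. Signal: peak GFP intensity summed over objects 5-250 µm.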

[22] = qHTS Assay for Lipid Storage Modulators (AID 1519; calls by dose curve); details: Drosophila S3 cells, BODIPY lipid droplet/cell ratio, laser cytometry, cells loaded with oleic acid
Procedure, shortened: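 Cells seeded at 5,000 per well were treated with compounds over a concentration series and loaded with oleic acid (400 uM, as added). Lipid droplet fluorescence (488 nm excitation, 500-530 nm channel) was read by laser-scanning cytometry and normalized to 20 uM Triacsin C.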

COc1ccccc1-c1cc(NCc2cccs2)ncn1
active: Potency [3] 1.58 µM | Potency [11] 14.1 µM | Potency [12] 14.1 µM
inactive: Potency [1] > 11.4 µM | activity change, negative = inhibition [2] 0.573% | activity change, negative = inhibition [4] 9.61% | activity, negative = inhibition [5] -5.58% | Potency [6] > 46 µM | Potency [7] > 46 µM | Potency [8] | Potency [9] | Potency [10] | Potency [13]

COc1ccc(-c2nc3cnc(OC)nc3n(CCC#N)c2=O)cc1
inactive: Potency [1] > 11.4 µM | activity change, negative = inhibition [2] -7.37% | activity change, negative = inhibition [4] -4.16% | Potency [6] > 9.22 µM | Potency [7] > 46 µM | Potency [8] | Potency [9] | Potency [11] | Potency [12] | Potency [14] | Potency [13]
active: Potency [3] 6.31 µM

COc1ccc(C(=O)N2CCC3(CCCN(C(=O)NC(C)C)C3)CC2)cc1
inactive: Potency [1] > 11.4 µM | activity change, negative = inhibition [2] -3.27% | activity change, negative = inhibition [4] 2.69% | activity, negative = inhibition [5] 0.47% | Potency [7] > 46 µM | Potency [8] | Potency [9]

COc1ccc(C(=O)N2CCC3(CCCN(c4cccc(-c5ccccc5)c4)C3)CC2)cc1
inactive: Potency [1] > 11.4 µM | activity change, negative = inhibition [2] 11.7% | activity, negative = inhibition [5] 1.07% | Potency [7] > 46 µM | Potency [8] | Potency [9] | Potency [15] | Potency [16]

COc1ccccc1-c1cc(C(F)(F)F)nc(S(=O)(=O)CCCC(=O)Nc2ccc(F)cc2F)n1
active: Potency [17] 4.47 µM | Potency [18] 8.91 µM | Potency [19] 18.4 µM

N#Cc1cccc(NC(=O)N2CC[C@@]3(CCCN(C(=O)c4cccc(F)c4)C3)C2)c1
inactive: activity change, negative = inhibition [2] -20.8% | activity, negative = inhibition [5] -2.81% | Potency [7] > 46 µM | Potency [8] | Potency [9] | Potency [10]

Cc1cnc(CNc2ncncc2-c2ccccc2Cl)cn1
inactive: Potency [1] > 11.4 µM | activity change, negative = inhibition [2] -2.38% | activity change, negative = inhibition [4] 13.7% | activity, negative = inhibition [5] -0.675% | Potency [6] > 46 µM | Potency [7] > 46 µM | Potency [8] | Potency [9] | Potency [10] | Potency [11] | Potency [12] | Potency [14] | Potency [13]
active: Potency [3] 15.8 µM

Nc1ccn(C2OC(CO)C(O)C2O)c(=O)n1 (stereo not drawn)
-5.62% and 10.3%: max response ([22]; measured here: lipid channel max response)
-9.2% and 5.05%: max response ([22]; measured here: cell count channel max response)
inactive: Potency [20] | outcome [21] | activity change, negative = inhibition ([22]; at 57.5 µM (top of the series)) 2.01% and 0.795%
